# Bioassay records (PubChem)
# IL1B secr inh: blocks inflammasome-driven IL-1 beta release; THP-1 LPS/ATP IL-1B secretion, AlphaLISA, 16 h; stronger effect = lower value; hit rate 4.7% among 360,000; activity change, % at 57.5 µM; in the data active means activity change below about -50%; inconclusive means mostly about -30% to -49%
#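 THP-1 cells pretreated 1 hr with compounds (up to 57.5 uM final), then stimulated with LPS (250 ng/mL final) plus ATP (1.25 mM final); secreted IL-1B measured by AlphaLISA after 16 hr, decreased signal indicating inhibition.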
# DT40 TDP1 no CPT: qHTS for Inhibitors of human tyrosyl-DNA phosphodiesterase 1 (TDP1): qHTS in cells in absence of CPT; DT40 Tdp1-/- hTDP1 cells, no CPT, ATP luminescence, 48 h; Potency, µM (titrated, usually from 46.2 µM), for the others: at the highest dose activity change, negative = growth inhibition, usual class: inhibitors; hit rate 15% among 420,000; further: potency means the concentration at half of the fitted maximal effect; nearly all actives have a fitted effect of over 55% in size
#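 Growth of hTDP1-complemented DT40 Tdp1-knockout cells is measured by ATP luminescence after at least 48 hr compound exposure at 37 °C, with DMSO substituting for the 20 nM CPT used in the parallel screen.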
# HT1080 IDH1KD tx: toxicity to HT-1080 IDH1 knockdown cells (counter line). hit rate 2% among 360,000. HT-1080 IDH1 knockdown viability, ATP luminescence, 48 h. AID 686971. Potency, µM (highest dose often 46.1 µM), inactives show at the top dose activity, negative = toxicity, actives largely listed as cytotoxic;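 further: potency means the concentration at half of the fitted maximal effect; 0% = DMSO wells and -100% = cell-free medium wells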
#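 Assay cells: HT-1080 with IDH1 knockdown, 750 per well, RPMI/5% FBS. Exposure: 48 h at 37 °C following 2 h pre-incubation. Read: CellTiter-Glo luminescence; fitted concentration-response, curve class assigned.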
# TDP1 cell CPT: growth inhibition of DT40 Tdp1-/-;hTDP1 cells with camptothecin (screen for TDP1 inhibitors). AID 686979. hit rate 12% among 420,000. Potency, µM (highest dose often 46.2 µM), without a hit: at the top dose activity change, negative = growth inhibition, usual class: inhibitors. chicken DT40 Tdp1-/-;hTDP1 cells + 20 nM CPT, ATP luminescence, 48 h; further: potency means the concentration at half of the fitted maximal effect; nearly all actives have a fitted effect of over 55% in size
#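 Chicken DT40 Tdp1-/- cells stably complemented with human TDP1 were seeded at 400 cells/well in medium containing 20 nM camptothecin, exposed to pin-transferred compounds, and grown at 37 °C for at least 48 hr. Viability was read as ATP luminescence.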
# HT1080-NT tox: kills 2HG-producing HT-1080-NT fibrosarcoma cells; HT-1080-NT fibrosarcoma viability, CellTiter-Glo ATP luminescence, 48 h; Potency, µM (doses to about 46.1 µM), inactives show top-dose activity, negative = less viability, hits mostly cytotoxic; hit rate 1.6% among 360,000; AID 686970;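 further: NT is the 2HG producing partner of a matched IDH1 knockdown line; potency means the concentration at half of the fitted maximal effect; 0% = DMSO-treated cells and -100% = media-only wells without cells; nearly all actives have a fitted effect of over 55% in size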
#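 A 48-hour cytotoxicity screen used HT-1080-NT cells plated 2 hours before compound delivery. ATP-based CellTiter-Glo luminescence measured viability, normalized to DMSO and no-cell controls.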
# Starred values were filed as active, the others as inactive; ? = inconclusive; nt = no result given; ! = not confirmed by another sample; [ ] = another dose, or the depositor's remark. The list is not random: actives were taken first. Their share in the collection is about 19%. Unless noted, the call rests on the fitted dose curve; in most records, active means well fitted curve in the direction sought with a large enough effect; inconclusive means small, poorly fitted or top-dose-only effect, or another doubt; inactive means no such curve, though single readings can be large; an effect the other way counts as inactive or inconclusive. Unless noted, on the % scale 0 is the no-effect control and ±100 the full control effect.
SMILES,IL1B secr inh,DT40 TDP1 no CPT,HT1080 IDH1KD tx,TDP1 cell CPT,HT1080-NT tox
CCCNC(=O)c1ccc2c(c1)nc1n2CCCCC1,nt,-18%,nt,-7%,nt
Cc1ccc2[nH]c3c(=O)n(CC(=O)N4CC(C)CC(C)C4)ncc3c2c1 (stereo unspecified),-3,-10%,20%,-17%,25%
COc1ccc(CCNc2nc(-c3ccc(OC)c(OC)c3)cc(C(F)(F)F)n2)cc1OC,nt,?,nt,18µM*,nt
COc1ccc(Cl)c(Cn2c(NCC(C)O)nc3c2c(=O)n(C)c(=O)n3C)c1 (stereo unspecified),4,?,0%,?,6%
Cn1c(=O)c2c(nc(N/N=C/c3cccs3)n2Cc2ccccc2)n(C)c1=O,23,23µM*,7%,?,5%
CC1CCC2(CC1)NC(=O)N(CC(=O)Nc1cccc(S(=O)(=O)N(C)c3ccccc3)c1)C2=O (stereo unspecified),?,29µM*,-12%,18µM*,-4%
Cc1nc2ccc(Br)cc2c2c1CC(CBr)O2 (stereo unspecified),-74*,-21%,-15%,17%,-1%
COc1ccccc1N1CCN(C(=O)c2nn(C)c3c2CS(=O)(=O)c2ccccc2-3)CC1,2,?,9%,?,16%
CN(C)CCCNc1cc(C(C)(C)C)nc2c(-c3ccccc3)cnn12,-98*,16µM*,?,?,21µM*
CC(Oc1ccccc1)C(=O)N/N=C/c1ccccn1 (stereo unspecified),6,-7%,-15%,?,-14%
COCCNc1nnc(Cc2ccc(Cl)cc2)c(=O)[nH]1,10,22%,0%,-21%,-5%
COc1cc(CN(C)Cc2cc(=O)oc3cc(C)c(Cl)cc23)ccc1OC(F)F,-7,?,-12%,?,-20%
Cc1c(NC(=O)/C(C#N)=C/c2ccc(-c3ccc(Cl)cc3)o2)c(=O)n(-c2ccccc2)n1C,-62*,15µM*,-17%,10µM*,-1%
COc1ccc2c(Cl)c(C(=O)NN)sc2c1,?,-11%,0%,-8%,?
Cc1ccccc1Cn1nc(C)c(NC(=O)c2noc3c2CC(C(C)(C)C)CC3)c1C (stereo unspecified),?,?,?,?,6%[9.24 µM]
CC(=O)c1c(C)[nH]c(C(=O)OCC(=O)c2ccc3c(c2)NC(=O)CO3)c1C,0,?,-16%,-26%,-6%
NS(=O)(=O)c1ccc(CCNc2nn3c(-c4cccc(OC(F)(F)F)c4)cnc3s2)cc1,-84*,13µM*,8.2µM*,12µM*,8.2µM*
COc1ccc(Br)cc1CN(C)CC(=O)NCCc1ccc(S(N)(=O)=O)cc1,-7,?,-8%,-30%,-11%
COc1ccccc1NC(=O)c1nc[nH]c1C(=O)Nc1ccccc1OC,8,?,0%,-28%,9%
COc1cc(OC)c(Nc2nc3ccc(C)cc3n3nnnc23)cc1Cl,nt,-4%,nt,-6%,nt
CC1CN(S(=O)(=O)c2cccc(C(=O)Nc3ccc4c(c3)CCC4)c2)CC(C)O1 (stereo unspecified),?,1.2µM*,-7%,1.2µM*,-16%
COC(=O)CCC(=O)Nc1ccc(Cl)c(Cl)c1,-15,-15%,0%,-2%,9%
COc1ccc(-n2nc3c(c2NC(=O)CCl)CSC3)cc1,-107*,2.3µM*,7.3µM*,2.6µM*,21µM*
COc1ccc(C(=O)Nc2cccc(C)n2)cc1S(=O)(=O)N1CCCc2ccccc21,?,16µM*,-25%,?,?
O=C1CCN(CCc2ccccc2)CCN1[C@H](CSc1ccc(Br)cc1)Cc1ccccc1,-11,15µM*,-9%,16µM*,-13%
Cc1ccc2cccnc2c1NC(=S)NC(=O)c1ccccc1,26,-19%,?,?,11µM*
Cc1sc2ncnc(N/N=C/c3ccc(O)cc3)c2c1C,-12,?,?,?,-14%
COc1ccc(CN2CCOc3c(cc(-c4cccc(OC)n4)cc3OC)C2)c(O)c1,nt,-1%,nt,-4%,nt
